Inconclusive results are not listed. Where a call stands in place of a potency, no number is given. Activity calls are given as the source filed them. Calls come from the whole dose curve; as a rule, active = well fitted cell-killing curve with a large enough effect; inconclusive = small, poorly fitted or top-dose-only effect, or effect the other way; inactive = no such curve, though single readings can be large or run the other way.
Assay: Quantitative highthroughput screen to assess conditional lethalithy of SEM cells grown in RPMI1640 with dialyzed fetal bovine serum (RPMI+ds) (AID 1963884); note: nearly all actives have a fitted effect of over 35% in size
Details: SEM B-ALL cells, RPMI+dialyzed FBS, CellTiter-Glo viability, 48 h; series mostly up to 45.8 µM
Text: Assay Provider: Jason Cantor Ph.D.
Department of Biochemistry
University of Wisconsin-Madison, Madison, WI, USA
Chemical screening studies have identified drug sensitivities across hundreds of cancer cell lines but most putative therapeutics fail to translate. Discovery and development of drug candidates in models that more accurately reflect nutrient levels in human blood is a major challenge. Here we performed high-throughput screens in conventional versus Human Plasma-Like Medium (HPLM) to identify compounds that were "missed" when screening using the artificial culture condition. Sets of conditional anticancer compounds spanned phases of clinical development and included non-oncology drugs were assessed. […] We also traced conditional phenotypes for several chemotherapeutics to availability of HPLM-specific metabolites and confirmed others for compounds whose reported targets are encoded by nonessential genes. Our findings establish generalizable strategies for exploiting conditional lethality in HPLM to reveal therapeutic candidates and mechanisms of action in cancer cells.
Described herein are the results of each viability screens against three cell lines: NOMO1 (an acute myeloid leukemia cell line); P12-Ichikawa (a T-cell acute lymphoblastic leukemia); and SEM (a B-cell ALL). Each assay was screened using 3 different cell culture media: homemade human plasma-Like medium with 10% dialyzed fetal bovine serum (HPLM+ds); RPMI1640 with 10% untreated FBS and 5mM glucose (RPMI+s); and RPMI1640 with 10% dialyzed fetal bovine serum and 5 mM glucose (RPMI+ds).
PROTOCOL TABLE (as described by Inglese J, Shamu CE and Guy RK. 2007)
SEQUENCE No. (e.g., 1, 2, 3, etc.); […] (e.g., Cells, Incubation, Reagent, etc.); VALUE and DESCRIPTION.
1; Cells; 5 uL; white, solid bottom 1536-well Greiner assay plate.
2; Compounds; 23 nL; Kalypsis pin tool (Wako USA) equipped with a 1536-well pin head to transfer to the assay plates.
3; Incubation; 48 hours; 37C incubation.
4; Reagent; 3 uL; CellTiter Glo (Promega).
5; Incubation; 5 min, room temperature
6; Detection; Luminescence, Viewlux PerkinElmer.
NOTES (numbers refer to Sequence numbers above)
1. Briefly, 5 ul of cell reagent was dispensed using a Multidrop Combi Dispenser. The NOMO1 and SEM cells were plated at 500 cells/well and the P12-Ichikawa line at 1000 cells/well.
2. After seeding the cells, 23 nL of MIPE 4.1 library compounds (in DMSO) were added to each plate using a Kalypsys 1536 Pintool dispenser. Bortezomib at final concentration of […] and DMSO were added to each plate as positive and negative controls respectively. For each screen, MIPE 4.1 compounds were added over an eleven-point concentration range […] in 3-fold dilutions.
3. Each plate was covered with a stainless steel gasketed lid to prevent evaporation and incubated for 48 hour at 37C, 95% relative humidity, and 5% CO2.
4-5. Three microliter CellTilter-GloTM luminescent substrate mix (Promega) reagent was added to the assay plate and incubated at room temperature for 5 min.
6. The luminescence signal was measured using a ViewLux (PerkinElmer) multiplate reader with a 2 second exposure time per plate. Data for each compound were normalized as percent viability such that measurements for DMSO and the empty well controls in each plate were defined as 100% and 0%, respectively.
Potency is the fitted concentration of half-maximal effect.

Row | SMILES | Potency
1 | CCOC(=O)[C@H](CCc1ccccc1)N[C@H]1CS[C@H](c2cccs2)CN(CC(=O)O)C1=O | inactive
2 | CCc1c2c(nc3ccc(O)cc13)-c1cc3c(c(=O)n1C2)COC(=O)[C@]3(O)CC | 10.5 nM (active)
3 | CC[C@H]1OC(=O)[C@H](C)[C@@H](O[C@H]2C[C@@](C)(OC)[C@@H](O)[C@H](C)O2)[C@H](C)[C@@H](O[C@@H]2O[C@H](C)C[C@H](N(C)C)[C@@H]2O)[C@](C)(OC)C[C@@H](C)C(=O)[C@H](C)[C@@H](O)[C@]1(C)O | inactive
4 | C[C@H](O)[C@@H]1C(=O)N2C(C(=O)O)=C(S[C@@H]3CN[C@H](CNS(N)(=O)=O)C3)[C@@H](C)[C@@H]12 | inactive
5 | COc1ccc2c(c1OC)C(=O)OC2[C@H]1c2c(cc3c(c2OC)OCO3)CCN1C (stereo not given in full) | 187 nM (active)
6 | COc1cc2nc(-c3ccc(N4CCN(C)CC4)cc3)nc(NCCN3CCOCC3)c2cc1OC | 372 nM (active)
7 | COc1ccc(OC)c(-c2nnc3ccc(-c4ccc(OC)c(O[C@@H]5CCOC5)c4)nn23)c1 | inactive
8 | CCOC(=O)N1CCN([N+]([O-])=NOc2ccc([N+](=O)[O-])cc2[N+](=O)[O-])CC1 | 4690 nM (active)
9 | COc1ncc(-c2ccc3nccc(-c4ccnnc4)c3c2)cc1NS(=O)(=O)c1ccc(F)cc1F | 372 nM (active)
10 | COc1cc2ncn(-c3cc(OCc4ccccc4S(C)(=O)=O)c(C#N)s3)c2cc1OC | inactive
11 | Oc1ccc(C=Cc2cc(O)cc(O)c2)cc1 | 20900 nM (active)
12 | OC1CCC(Nc2ncc3nc(Nc4c(F)cc(F)cc4F)n([C@@H]4CCOC4)c3n2)CC1 (stereo not given in full) | inactive
13 | NC[C@H]1O[C@H](O[C@@H]2[C@@H](O)[C@@H](O[C@H]3O[C@H](CO)[C@@H](O)[C@H](N)[C@@H]3O)[C@H](N)C[C@@H]2N)[C@H](O)[C@@H](O)[C@H]1O | inactive
14 | O=c1c(O)c(-c2cc(O)c(O)c(O)c2)oc2cc(O)cc(O)c12 | inactive
15 | Cc1cc(Nc2ncnc3ccc(-c4ccc(CNCCS(C)(=O)=O)o4)cc23)ccc1Oc1ccn2ncnc2c1 | 332 nM (active)
16 | O=C(C1CC1)N1CC[C@@H](Cn2c(-c3ccc(-c4ccc5occc5c4)cc3)nc3cnccc32)C1 | inactive
17 | CN1c2cc(O)c(N=NC(N)=O)cc2CC1S(=O)(=O)O (stereo not given) | inactive
18 | CC1Cc2ccccc2N1NC(=O)c1ccc(Cl)c(S(N)(=O)=O)c1 (stereo not given) | inactive
19 | Clc1ccc(C(Cn2ccnc2)OCc2ccc(Sc3ccccc3)cc2)c(Cl)c1 (stereo not given) | inactive
20 | O=C(O)CCCCCC(=O)NN=C1CCCC1 | inactive

Row | SMILES | Potency
21 | CC(C)(CO)[C@@H](O)C(=O)NCCC(=O)O | inactive
22 | CN[C@@H]1C[C@H]2O[C@@](C)([C@H]1OC)n1c3ccccc3c3c4c(c5c6ccccc6n2c5c31)C(=O)N[C@H]4O | 526 nM (active)
23 | Cc1cc(-c2ccc(CC(=O)Nc3ccc(-c4cccnc4)cc3)cc2)ccn1 | 8330 nM (active)
24 | Cc1c(C(=O)Nc2ccc(N3C[C@@H](C)O[C@@H](C)C3)nc2)cccc1-c1ccc(OC(F)(F)F)cc1 | 2350 nM (active)
25 | CC(C)(C)c1cnc(CSc2cnc(NC(=O)C3CCNCC3)s2)o1 | 833 nM (active)
26 | c1ccc2c(Cc3c[nH]c4ccccc34)c[nH]c2c1 | 20900 nM (active)
27 | Cc1cnc(NC(=O)Nc2cc(Br)c(C)cc2OC[C@@H]2CNCCO2)cn1 | 590 nM (active)
28 | CC(C)c1nc(CN(C)C(=O)N[C@H](C(=O)N[C@@H](Cc2ccccc2)C[C@H](O)[C@H](Cc2ccccc2)NC(=O)OCc2cncs2)C(C)C)cs1 | inactive
29 | O=c1[nH]c(-c2ccc(C(F)(F)F)cc2)nc2c1CSCC2 | inactive
30 | O=c1[nH]cnc2c1ncn2[C@H]1CC[C@@H](CO)O1 | inactive
31 | COc1ccccc1OCCNCC(O)COc1cccc2[nH]c3ccccc3c12 (stereo not given) | inactive
32 | Clc1cccc(-n2nnnc2NCc2ccccc2Oc2ccccn2)c1Cl | inactive
33 | CC[C@H](C)C(=O)O[C@H]1C[C@H](O)C=C2C=C[C@H](C)[C@H](CC[C@@H](O)C[C@@H](O)CC(=O)O)[C@H]21 | inactive
34 | CNc1nccc(-c2cccnc2Oc2cc(C(=O)Nc3cccc(C(F)(F)F)c3)ccc2C)n1 | inactive
35 | C=C1C(=O)OC2C=C(C)CCC=C(C)CCC12 (stereo not given) | 23500 nM (active)
36 | COc1ncc(-c2ccc3c(Nc4cc(Oc5cc(F)cc(F)c5)cc(C(=O)O)c4)c(S(=O)(=O)NC4CC4)cnc3c2)c(OC)n1 | inactive
37 | CC(C)NCC(O)c1ccc(NS(C)(=O)=O)cc1 (stereo not given) | inactive
38 | O=C(O)CCCCC(CCSCc1ccccc1)SCc1ccccc1 (stereo not given) | inactive
39 | O=C1c2c(O)cccc2[C@@H]([C@@H]2O[C@H](CO)[C@@H](O)[C@H](O)[C@H]2O)c2cc(CO)cc(O)c21 | inactive
40 | Cc1cc2c(F)c(Oc3ncnn4cc(OC[C@@H](C)O)c(C)c34)ccc2[nH]1 | 9350 nM (active)
